Drawing on ChEMBL document CHEMBL4513216, “Probing the Open Global Health Chemical Diversity Library for Multistage-Active Starting Points for Next-Generation Antimalarials” (ACS Infect Dis, 2020), this text covers INHIBITION for 106 compounds.

SMILES strings stand for the structures. Among all 69,000 compounds or so, about 8,600 (12%) showed an effect of 50% or more. The full list was thinned out, with strong results kept by preference.

The test concerns Plasmodium berghei. Put plainly: Screen against P. berghei liver stage (PbLuc), transformed with Luciferase, at 10uM. Format: functional, HepG2. To be noted: tested at 10 uM.
On to `Cc1ccc(N2CCC(NC(C)c3cccs3)CC2)nc1` (stereo unspecified), for which the INHIBITION is reported as 22.9%.

Take `O=C(NCC1CC1)Nc1cnc2ccc(F)cc2c1O`: the INHIBITION worked out at 23.2%. As for `N[C@@H]1c2ccccc2C2(CCN(C(=O)c3ccc(=O)[nH]c3)CC2)[C@H]1O`, the INHIBITION was found to be 4.795%. With `c1cc(CN2CCO[C@H]3[C@H](OCCN4CCCC4)CC[C@@H]32)co1`, the INHIBITION is on record as 48%. Take `Cc1ccc2[nH]c([C@H]3CCN(CC4CCCCC4)C3)nc2c1`: the INHIBITION is 51.9%. For the compound `CCCC(=O)NCCc1nc(N(C)C)ncc1-c1ccncc1`, the INHIBITION was 1.2%. As to `CCS(=O)(=O)NCC(=O)Nc1cc(CC(C)(C)C)n[nH]1`, the INHIBITION stood at -10.7%.

Regarding `Cc1nc(C2CCCN(C(=O)c3ccc(OCC4CC4)nc3)C2)no1` (stereo unspecified), the INHIBITION is on record as 8.64%. For `Cc1cnc(C(=O)N2C[C@@H]3[C@@H](C2)OCC(=O)N3CC2CCCC2)cn1` the value was -18.5%; for `O=C(CCn1cnc2cc(F)c(F)cc21)N1CCN(C2CC2)CC1`, -27.6%; for `CCNC(=O)CN(CC)C(=O)Cc1csc(C(C)C)n1`, 81.6%. Take `Cc1ccc(CN2CCC3(CC2)CN(C(=O)c2cnccn2)CCO3)o1`: the INHIBITION was -14.2%.

`Cc1ccc(C(=O)N2CCC3(CC2)COCCN(S(C)(=O)=O)C3)cc1C`: the INHIBITION is -4.88%. `CCOc1ccnc(N2CCN(C(=O)c3cccc(C#N)c3)CC2)n1`: the INHIBITION is reported as -13.7%. `CC(C)S(=O)(=O)N1CCC(Cc2cccc(C(=O)O)c2)C1` (stereo unspecified): the INHIBITION was determined as 1.37%.

On to `Cc1occc1C(=O)N1CCc2c(CNS(C)(=O)=O)cncc2C1`, for which the INHIBITION came out at 6.55%. On to `Cc1ccccc1NC(=O)N1CC[C@@H]2CN(C)S(=O)(=O)[C@@H]2CC1`, for which the INHIBITION was found to be -6.05%. Turning to `Cc1c(CN2CCc3[nH]cnc3C2C(=O)O)[nH]c2ccc(F)cc12` (stereo unspecified), the INHIBITION is given as 1.56%. For the compound `CC(C)N1CC2(CCC1=O)CCN(c1ccnc3ccccc13)CC2`, the INHIBITION was found to be 20.5%. As for `O[C@@H]1CC(CNCc2cccc(Cl)c2)(COc2cccnc2)C[C@@H]1O` (stereo partly specified), the INHIBITION turned out to be 37.4%. On to `CC(C)c1ccc(NC2CCCN(Cc3ccncc3)C2)cc1` (stereo unspecified), for which the INHIBITION amounted to 70.3%. On to `CN(CC(=O)Nc1cccnc1)CC1CCCN1c1cccnn1` (stereo unspecified), for which the INHIBITION is reported as 53.4%. The value for `Cc1cc(C(=O)N2CCCC(n3cncn3)C2)c(C)n1CC1CC1` (stereo unspecified) was -41.6%. Take `CC(O)CN1CCN(CCOCC(F)(F)F)CC1` (stereo unspecified): the INHIBITION stood at -21.2%. The value for `COc1cccc(C2CC(=O)Nc3nc(N4CCCCC4)sc32)c1OC` (stereo unspecified) was 19.3%. As for `CN1CCCN(C[C@@H]2CN(c3nc(C(N)=O)cs3)C[C@@H]2CO)CC1`, the INHIBITION is given as 20.3%. For the compound `CC(C)(C)c1nc(C(C)(C)NC(=O)C2CC(=O)N(CC3CC3)C2)no1` (stereo unspecified), the INHIBITION came to -17.6%.

In the case of `c1cnc(NCc2cncc3c2CCN(Cc2ccsc2)C3)nc1`, the INHIBITION stood at 60.2%. For `NS(=O)(=O)N1CCc2ccc(NC(=O)CCc3ccncc3)cc21` the value was 38.5%; for `O=C1CCCN1C(CNS(=O)(=O)C1CC1)Cc1cccc(F)c1` (stereo unspecified), 58.5%; for `CC(SCC(=O)N(C)CC(=O)NC1CC1)c1cc(F)ccc1F` (stereo unspecified), 49.3%.

Regarding `Cn1c(N2CCOCC2)nc2cc(C(=O)NCC(F)(F)F)ccc21`, the INHIBITION came to 20.9%. For `O=C1CC(N(C(=O)COc2ccc(F)cc2F)C2CC2)C(=O)N1` (stereo unspecified), the INHIBITION was 0.472%. As to `Cc1nc(CN2CCCC(N(C)CCCc3ccccc3)C2)no1` (stereo unspecified), the INHIBITION turned out to be -11.4%.

In the case of `O=C(Cc1ccccn1)N1CCc2nc(-c3cnccn3)nc(O)c2C1`, the INHIBITION was 5.69%. Turning to `CC(C)CCn1cc(C(C(=O)O)N2CCC(c3ccncc3)CC2)cn1` (stereo unspecified), the INHIBITION turned out to be 23.9%. Turning to `CC(C)N(Cc1ccccc1)C(=O)NCCNC(=O)c1cccnc1`, the INHIBITION was -17.8%. For `O=C1CC[C@@H]2[C@@H](CCN2S(=O)(=O)C2CC2)N1CC1CC1` the value was 49.4%; for `O=C(N1CCOCC1)[C@@]12CCO[C@@H]1CCN(CC1CCCC1)C2`, 53.4%; for `CCN1CC2(CC1=O)CN(C(=O)NC(C)C)CCN(S(C)(=O)=O)C2` (stereo unspecified), 21.6%. In the case of `CCc1ncc2c(n1)CN(c1nnc(C)c(C)c1C#N)CC2`, the INHIBITION was -28.7%. Consider `Cc1ncsc1CNCC(C)c1nc2ccccc2o1` (stereo unspecified), for which the INHIBITION was 50%. For the compound `Cc1cnc(CC2COCCN(C(=O)c3cncnc3)C2)cn1` (stereo unspecified), the INHIBITION is on record as -13.2%. The value for `CSCC(=O)N1C[C@H](c2ccc(C)o2)[C@@H](N)C1` was -1.45%; that for `Cc1nc(C)n(Cc2cccc(NC(=O)NC(C)(CO)C3CC3)c2)n1` (stereo unspecified) was 47.4%.

As for `CC(C)n1[nH]c(=O)c2c1NC(=O)CC2c1cccc(Br)c1` (stereo unspecified), the INHIBITION amounted to -6.61%. For `CCOCC(=O)NCC1(NC(C)c2ccccc2)CCOCC1` (stereo unspecified), the INHIBITION is listed as 42%. With `O=C(c1ccc2[nH]ccc2c1)N1CC[C@@H]2CN(CC3CC3)CCO[C@@H]2C1`, the INHIBITION was 60.2%. Regarding `NC(=O)CCN1CCC(C(=O)c2cc(F)ccc2F)CC1`, the INHIBITION stood at 18.2%. The value for `CN(C)C1CCN(C(=O)c2cc(-c3ccn(C)n3)n3ccccc23)CC1` was 62.9%. The value for `Cc1noc(C)c1CNc1cccc(C(=O)N(C)c2ccccc2)c1` was 59.1%; that for `O=C(c1cc[nH]n1)N1CCCC1c1cc(Nc2ccccn2)n[nH]1` (stereo unspecified) was -20.2%. As to `CCOCC1CC2(CCN(C(=O)c3ccccn3)CC2)CO1` (stereo unspecified), the INHIBITION is recorded as 32.4%.

Regarding `Cn1c(=O)[nH]c(=O)c2c1nc1n2CC(c2ccc(Br)cc2)O1` (stereo unspecified), the INHIBITION is given as 1.985%.

As to `COC(C)(C)C(=O)NCC1CCN(Cc2cc3ccccc3[nH]2)C1` (stereo unspecified), the INHIBITION was 40.8%.

Turning to `Cn1cc(CNC2CC3(CCN(CC4CC4)CC3)c3ccccc32)cn1` (stereo unspecified), the INHIBITION is -40.4%. Regarding `CCn1cc(NC(=O)NCC(O)COc2cccc(F)c2)cn1` (stereo unspecified), the INHIBITION was 23.2%. In the case of `Fc1ccc(CN2CCC(c3noc(-c4cnccn4)n3)CC2)cc1F`, the INHIBITION is 18.3%. As for `Cn1ncc2c1CCCC2NCc1cccc2c1OCCCO2` (stereo unspecified), the INHIBITION is 50.3%. In the case of `COCc1ccc(C(=O)N2CC[C@H](O)[C@@H](n3ccnc3)CC2)cc1`, the INHIBITION was determined as -6.3%.

Turning to `COc1cccc(CNc2c(C)cnc3c2c(=O)n(C)c(=O)n3C)c1`, the INHIBITION was 48.1%. The value for `CC(=O)N1CCCc2ccc(S(=O)(=O)N3CCCCC3C)cc21` (stereo unspecified) was 54.4%; that for `CC(C)c1nc(CN(CC(N)=O)C(C)C)cs1` was 31.8%; that for `CC(C#N)CSc1ccccc1NCC(=O)NCc1ccccc1` (stereo unspecified) was 14.2%. In the case of `Cc1ccc(CN2CCC3(CC2)C(=O)NCCN3CC2CC2)o1`, the INHIBITION worked out at 89.3%. On to `COCCNc1ccc(CNC(=O)Nc2cn[nH]c2)cc1`, for which the INHIBITION is listed as 6.14%. Take `COc1ccccc1N1CCC(CNCc2cccc(O)c2)C1` (stereo unspecified): the INHIBITION was 37.5%. On to `O=C(O)c1ccc(COc2cccc(Cl)c2)s1`, for which the INHIBITION came out at 8.49%. The value for `O=C(CNC(=O)N1CCc2c([nH]c3ccc(Cl)cc23)C1)NCCCO` was 4.25%.

For `CCn1cc(-c2cc(C(F)F)n3nc(CC(=O)O)nc3n2)cn1`, the INHIBITION is listed as 53%.

`O=C(CCOc1ccc(F)cc1)N1CCCC1Cn1cccn1` (stereo unspecified): the INHIBITION is listed as 30.6%. The value for `CC(C)c1cnc(CN(C)C2CCN(CCS(C)(=O)=O)C2)o1` (stereo unspecified) was 38.5%. In the case of `O=C(C1CCOC1)N1CC[C@@H](O)[C@@H]1Cc1ccccc1` (stereo partly specified), the INHIBITION amounted to 10.7%. For `Cc1nc(C)c(C(=O)Nc2cccc(CN3CCC(CO)CC3)c2)o1` the value was 61.8%. On to `Cc1c(C(=O)NCC(C)C)nnn1-c1cccc2c1CCN(C(C)C)C2`, for which the INHIBITION was 38%. For the compound `Cc1nn(C)c(C)c1CN1CCCC(c2ccc(C(=O)O)cc2)C1` (stereo unspecified), the INHIBITION came out at 6.88%. Regarding `CCN(Cc1ccncc1)S(C)(=O)=O`, the INHIBITION came out at 14.3%. `c1cc(-c2cscn2)cc(N2CCC(NCCc3cccs3)CC2)c1`: the INHIBITION was found to be 75.5%. With `CSc1nccn1-c1cccc(C(=O)NCCC(=O)NC(C)C)c1`, the INHIBITION came out at 15.5%.

With `COC(=O)c1cccc(NS(=O)(=O)c2cnc(NC(C)=O)s2)c1`, the INHIBITION is listed as 22.9%. For `CC(c1nc(C2CC2)no1)N1CCN(Cc2nnc(C3CC3)o2)CC1` (stereo unspecified), the INHIBITION is on record as -51.5%. The value for `CN1CCN(Cc2ccc(-c3ccc(C(N)=O)cc3)nc2)CC1` was 24.2%. Turning to `CCc1csc(C2CCCN(C(=O)c3ccccn3)C2)n1` (stereo unspecified), the INHIBITION was 14.1%. As for `CC(=O)N1[C@H](CN(C)C)C[C@@H]2CN(C(=O)c3ccsc3)CC[C@@H]21`, the INHIBITION is -24.5%. On to `Cc1ccsc1CNC(=O)CCc1c(C)nc2cc(O)nn2c1C`, for which the INHIBITION is on record as 40.2%.

Take `CCn1cc(NC(=O)c2cccc(OCC(F)(F)F)n2)cn1`: the INHIBITION is on record as 51.5%. Regarding `Cc1cccc(NC(=O)N2CCC3(CC(=O)N(c4ccsc4)C3)C2)c1` (stereo unspecified), the INHIBITION worked out at 12.4%. As to `Cc1cc(C)nc(C2CCN(C3CCOCC3)C2)n1` (stereo unspecified), the INHIBITION is recorded as -10.4%. For the compound `Cc1ccc(CN2CCn3c(CNC(=O)c4cccn4C)cnc3C2)s1`, the INHIBITION was found to be 54.7%.

Regarding `COc1ccccc1OC1(C(=O)O)CCN(c2nccnc2C)CC1`, the INHIBITION is given as 8.47%. For `Cc1nc(NCc2nnc(C)n2C)c2c(CC(C)C)csc2n1` the value was 46.6%; for `Cc1ncsc1-c1nnc(C2CCN(Cc3ccccc3)CC2)o1`, 27.8%. Regarding `CC(C)Nc1ncnc2c1CCN(C(=O)c1ccccc1F)CC2`, the INHIBITION is recorded as 32.2%. Consider `COc1cc(CN2CCn3c(CO)nnc3C2)ccc1OC(C)C`, for which the INHIBITION amounted to 35.2%. Turning to `FC(F)(F)c1cccc(N2CCC(NCc3cccnc3)CC2)c1`, the INHIBITION came to 71.2%. For `CCc1ccc(C(=O)NC2CCc3nc(C)cn3C2)o1` (stereo unspecified) the value was 2.75%; for `COc1ccc(-n2cccn2)c(CN2CCOCC(CN(C)C)C2)c1` (stereo unspecified), 15.2%; for `CCN(Cc1cnc(C)cn1)C1CCN(c2ccccc2)C1=O` (stereo unspecified), 15.2%. For the compound `CCc1nccn1C1CCCN(C(=O)COCC(F)(F)F)C1` (stereo unspecified), the INHIBITION is 45.6%. The value for `CCc1nc(CN2CCOC(CN(CC)c3cccnn3)C2)cs1` (stereo unspecified) was 57%; that for `O=C(NC1(c2cccc(F)c2)CCOCC1)c1cc[nH]n1` was 13.5%; that for `COc1cc(C)c(CN2CCC3(CC2)[C@H](O)C[C@@H]3OCCN)cc1C` was 23.3%. The value for `COCC(=O)N1CCC(c2nccnc2Oc2cccnc2C)CC1` was 50.4%; that for `O=C(Nc1cnccn1)[C@H]1CO[C@H]2CCN(c3ncc(F)cn3)C[C@H]2C1` was 27.3%; that for `CNc1snc(C)c1C(=O)N1CCC(Nc2ccc(C)nn2)CC1` was 1.15%. On to `COC(=O)CC1CN(Cc2ccn(-c3ccc(F)cc3)n2)CCO1` (stereo unspecified), for which the INHIBITION was 52.2%.
